The sample as a whole holds a higher share of hits than the screen did.
ERK EGF inh – qHTS Assay for Inhibitors of the ERK Signaling Pathway using a Homogeneous Screening Assay; Stimulation with EGF; Potency, µM (series often up to 11.5 µM), without a hit: at the highest dose activity change, negative = inhibition, usual class: inhibitors; 0.41% of 130,000 active; HEK293-V1b, EGF-stimulated phospho-ERK AlphaScreen; active means well fitted inhibition curve with a large enough effect;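 further: plate controls were stimulated vehicle wells for no effect and unstimulated vehicle basal for full effect; nearly all actives have a fitted effect of over 55% in size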
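Compounds are titrated over HEK293-V1b cells kept overnight in 1% FBS. After 30 min at 37C, EGF (25 nM final) triggers ERK phosphorylation for 5 min, measured by AlphaScreen in lysates.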
The depositor's hits bear a star; ! = a repeat was not active; [ ] = remark or other dose. Potency means the concentration at half of the fitted maximal effect.

O=c1c2ccccc2ncn1-c1ccc([N+](=O)[O-])c(C(F)(F)F)c1 was read as ERK EGF inh -2.3%.
`Cc1ccc(-c2nc3ccccc3c(=O)n2-c2cccnc2)cc1` gave ERK EGF inh -0.3%.
Screening CCC(=NCc1ccco1)c1c(O)n(-c2ccccc2C)c(=O)[nH]c1=O returned ERK EGF inh 3.7%[57.5 µM].
Screening CC(=O)[O][Hg][c]1ccccc1 returned ERK EGF inh 14.1µM*.
O=P1(N(CCCl)CCCl)NCCCO1 (centres undefined) was read as ERK EGF inh 2.3%.
`C[C@@]12CC[C@H]3[C@@H](CCC4=CC(=O)CC[C@]43C)[C@H]1CC[C@H]2C(=O)CO` gave ERK EGF inh 11.3%[25.7 µM].
`CC(=O)[C@H]1CC[C@H]2[C@@H]3CCC4=CC(=O)CC[C@]4(C)[C@H]3CC[C@]12C` gave ERK EGF inh 14.1µM*!.
For CCOC(=O)C1CCN(/C=C2/C(=O)NC(=S)N(c3ccccc3F)C2=O)CC1 the results were ERK EGF inh 2.2%.
For O=C1NC(=S)NC(=O)C1=Cc1cccn1-c1ccc(O)cc1 the results were ERK EGF inh -8.8%.
`CN1CCN(c2ncc(C=O)s2)CC1` gave ERK EGF inh 28.6%.
Screening CCNC(=O)[C@H]1O[C@@H](n2cnc3c(N)ncnc32)[C@H](O)[C@@H]1O returned ERK EGF inh 8.91µM*.
Screening CCCCC/C=C\C=C\[C@H](CCCCCCCC(=O)O)OO returned ERK EGF inh -9.6%.
Screening O=C(O)CN1C(=O)CN=C(c2ccccn2)c2cc(Cl)ccc21 returned ERK EGF inh -6.0%[57.5 µM].
CC(=O)OC1CCC23C(=O)OC45CCC(C6=CC(=O)OC6)C4(C)CCC2C5CCC3(O)C1 (centres undefined) was read as ERK EGF inh 12.5%.
Screening Cc1ccc2c(c1)=NC(=O)/C(=C/c1c(O)[nH]c(=O)[nH]c1=O)C=2 returned ERK EGF inh -7.6%[57.5 µM].
CN1C(=O)C(=Cc2ccc(SC3CCCCC3)o2)C(=O)N(C)C1=O was read as ERK EGF inh -3.0%.
For CN(C)C1C(=O)C(C(N)=O)=C(O)[C@@]2(O)C(=O)C3=C(O)c4c(O)cccc4[C@](C)(O)C3C(O)C12 (some centres undefined) the results were ERK EGF inh 1.7%.
Screening Cc1nc2c(-c3ccccc3)c(C)nn2c(C)c1CCC(=O)N1CCC2(CC1)OCCO2 returned ERK EGF inh 2.2%.
`CNc1ccc2oc(C[C@H]3O[C@@]4(CC[C@H]3C)O[C@H]([C@H](C)C(=O)c3ccc[nH]3)[C@H](C)C[C@H]4C)nc2c1C(=O)O` gave ERK EGF inh 14.1µM*!.
C=C(CC1CC(O)[C@]2(C)OC3CC4OC5C[C@]6(C)O[C@]7(C)CCC8OC9C[C@]%10(C)OC%11C(C)=CC(=O)OC%11CC%10OC9C[C@@H](C)C8OC7CC6O[C@]5(C)C/C=C\C4OC3CC2O1)C(=O)O (some centres undefined) was read as ERK EGF inh -12.3%[57.5 µM].
For C=C(C=O)C[C@@H]1C[C@H](O)C2OC3C[C@]4(C)OC5/C=C\CC6OC7C(CC=CCC6OC5CCCC4OC3CC2O1)OC1CC2OC3CC(=O)OC3C[C@@H](C)C[C@@]2(C)OC1C[C@@H]7C (some centres undefined) the results were ERK EGF inh 3.98µM*.
O=C1C=C2C=CC3C[C@@]2(O1)C1CCCCN31 (some centres undefined) was read as ERK EGF inh 2.0%.
`Cc1cc(Cl)ccc1OC(C)C(=O)O` (centres undefined) gave ERK EGF inh -10.1%[57.5 µM].
For NC(Cc1ccccc1)c1nc(-c2ccccc2)no1 (centres undefined) the results were ERK EGF inh -12.5%[57.5 µM].
Screening Cc1nn(Cc2ccccc2)c(C)c1C=C1C(=O)NC(=S)NC1=O returned ERK EGF inh 4.6%.
NC(=O)c1cn(C2OC(CO)C(O)C2O)c2ncnc(N)c12 (centres undefined) was read as ERK EGF inh -1.7%.
N#CC(C#N)=NNc1ccc(S(N)(=O)=O)cc1 was read as ERK EGF inh -1.2%[57.5 µM].
C=C1C[C@@H]2[C@H](CC[C@]3(C)C(=O)CC[C@@H]23)[C@@]2(C)C=CC(=O)C=C12 was read as ERK EGF inh 4.6%[57.5 µM].
`O[N+]1=CC=CCC1=S.On1ccccc1=S.[Zn]` gave ERK EGF inh 20µM*.
`CCC1CN(C)CCC1(OC(C)=O)c1ccccc1` (centres undefined) gave ERK EGF inh -22.3%.
`Cc1ccc(/C=C2\C(=O)NC(=S)N(c3ccccc3F)C2=O)s1` gave ERK EGF inh 20µM*.
`CC[C@]1(O)CC(O[C@@H]2CC(N(C)C)C(O)C(C)O2)c2c(cc3c(c2O)C(=O)c2c(O)ccc(O)c2C3=O)C1C(=O)OC` (some centres undefined) gave ERK EGF inh -0.9%.
`CN1CCN(c2ccc([N+](=O)[O-])c3no[n+]([O-])c23)CC1` gave ERK EGF inh 10µM*.
